Of roughly 7,900 targets only a part is listed; those with a hit were picked by preference. About 0.6% of all pairs of compound and target were hits. A number with no mark means an inactive call.
Tests used:
Assay in all cases: log2 fold change, soluble protein after heating vs DMSO (PISA); higher = thermal stabilisation; K562 cells, 10 uM, 30 min; active = over 0.2 and 3.5 SD of the protein, either way, in both replicates (recomputed)
[1] = compound: CS(=O)(=O)c1ccc(-c2cnc(N)c(C(=O)Nc3ccccc3)n2)cc1
Method in brief: (§1)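 Thermal stability values are relative to control samples and come from duplicates. They are expressed as log2 fold changes. For measurement, K562 cells (2×10^6 cells/mL) received 10 μM compound for 30 min, and aliquots were heated for 3 min over 48°C-58°C, pooled, and extracted at 4°C in PBS with 0.5% NP-40. Soluble protein, the supernatant after 21,000xg for 90 min, was quantified by TMTpro 16plex LC-MS/MS with equalised channel sums.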

[2] = compound: C[C@@H](Oc1cc(-c2cnn(C3CCNCC3)c2)cnc1N)c1c(Cl)ccc(F)c1Cl [crizotinib]
Method in brief: as §1

[3] = compound: C[C@@H]1COCCN1C2=NC(=NC(=C2)C3(CC3)S(=O)(=O)C)C4=C5C=CNC5=CC=C4
Method in brief: as §1

[4] = compound: C[C@H](C1=CC=C(C=C1)C(=O)NC2=C3C=CNC3=NC=C2)N
Method in brief: as §1

[5] = compound: C[C@H](Nc1ncnc2nc[nH]c12)c1cc2cccc(Cl)c2c(=O)n1-c1ccccc1 [duvelisib]
Method in brief: as §1

[6] = compound: Cc1cc(Nc2cc(CN3CCOCC3)c3nc(C)c(Cc4ccc(Cl)cc4F)n3n2)n[nH]1 [gandotinib]
Method in brief: as §1

[7] = compound: Cc1cc(Nc2cc(N3CCN(C)CC3)nc(Sc3ccc(NC(=O)C4CC4)cc3)n2)n[nH]1 [tozasertib]
Method in brief: as §1

[8] = compound: Cc1cc(SCc2sc(-c3ccc(C(F)(F)F)cc3)nc2C)ccc1OCC(=O)O
Method in brief: as §1

[9] = compound: Cc1ccc(-n2nc(C(C)(C)C)cc2NC(=O)Nc2ccc(OCCN3CCOCC3)c3ccccc23)cc1 [doramapimod]
Method in brief: as §1

[10] = compound: Cc1ccc(C(=O)N(CCCN)[C@@H](c2nc3cc(Cl)ccc3c(=O)n2Cc2ccccc2)C(C)C)cc1 [ispinesib]
Method in brief: as §1

UniProt P07711, sequence (P07711 whole entry, looked up): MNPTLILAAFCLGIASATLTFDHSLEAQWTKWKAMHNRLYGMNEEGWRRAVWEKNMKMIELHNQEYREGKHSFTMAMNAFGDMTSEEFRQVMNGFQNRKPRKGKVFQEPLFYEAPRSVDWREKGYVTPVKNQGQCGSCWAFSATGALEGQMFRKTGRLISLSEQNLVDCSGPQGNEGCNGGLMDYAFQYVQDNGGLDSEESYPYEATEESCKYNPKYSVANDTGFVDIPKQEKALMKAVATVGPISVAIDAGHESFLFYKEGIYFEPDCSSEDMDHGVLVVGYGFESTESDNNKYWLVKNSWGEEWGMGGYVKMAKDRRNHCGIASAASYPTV
UniProt Q9H4H8, sequence (Q9H4H8 whole entry, looked up): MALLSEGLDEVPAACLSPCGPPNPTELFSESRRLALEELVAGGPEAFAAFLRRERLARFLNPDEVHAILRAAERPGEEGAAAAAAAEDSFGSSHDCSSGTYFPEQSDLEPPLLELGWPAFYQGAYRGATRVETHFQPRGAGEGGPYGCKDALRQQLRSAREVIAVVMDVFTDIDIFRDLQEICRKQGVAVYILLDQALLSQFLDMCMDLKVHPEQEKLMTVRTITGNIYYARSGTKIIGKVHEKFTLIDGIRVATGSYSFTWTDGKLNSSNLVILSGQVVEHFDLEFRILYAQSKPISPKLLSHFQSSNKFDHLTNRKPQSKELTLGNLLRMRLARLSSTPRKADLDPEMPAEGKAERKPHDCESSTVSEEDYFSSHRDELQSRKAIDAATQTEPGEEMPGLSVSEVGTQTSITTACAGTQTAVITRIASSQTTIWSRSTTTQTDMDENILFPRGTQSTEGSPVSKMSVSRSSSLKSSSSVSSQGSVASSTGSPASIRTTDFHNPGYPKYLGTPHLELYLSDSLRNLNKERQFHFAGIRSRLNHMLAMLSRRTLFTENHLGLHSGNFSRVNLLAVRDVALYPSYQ
UniProt Q9NVR5, sequence (Q9NVR5 whole entry, looked up): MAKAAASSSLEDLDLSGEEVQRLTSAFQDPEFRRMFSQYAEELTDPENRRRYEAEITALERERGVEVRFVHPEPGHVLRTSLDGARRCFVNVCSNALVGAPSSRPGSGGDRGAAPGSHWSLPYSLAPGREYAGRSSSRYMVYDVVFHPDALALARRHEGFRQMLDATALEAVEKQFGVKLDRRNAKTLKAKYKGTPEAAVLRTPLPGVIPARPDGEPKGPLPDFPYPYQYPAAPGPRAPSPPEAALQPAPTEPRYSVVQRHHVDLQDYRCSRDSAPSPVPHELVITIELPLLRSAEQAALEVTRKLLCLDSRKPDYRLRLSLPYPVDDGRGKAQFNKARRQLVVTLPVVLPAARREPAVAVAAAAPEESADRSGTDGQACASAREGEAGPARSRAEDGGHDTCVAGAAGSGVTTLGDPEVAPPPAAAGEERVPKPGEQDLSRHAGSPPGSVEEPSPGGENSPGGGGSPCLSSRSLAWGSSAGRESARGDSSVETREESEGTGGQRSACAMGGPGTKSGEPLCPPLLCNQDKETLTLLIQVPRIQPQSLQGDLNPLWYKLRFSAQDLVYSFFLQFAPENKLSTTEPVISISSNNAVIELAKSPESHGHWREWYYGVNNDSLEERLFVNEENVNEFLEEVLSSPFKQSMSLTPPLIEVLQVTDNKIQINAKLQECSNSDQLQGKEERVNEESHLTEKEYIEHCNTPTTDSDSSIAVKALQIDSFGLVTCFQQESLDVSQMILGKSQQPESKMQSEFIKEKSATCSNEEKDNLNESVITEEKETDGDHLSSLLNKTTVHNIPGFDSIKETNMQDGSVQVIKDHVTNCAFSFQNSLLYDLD
UniProt Q9NV06, sequence (Q9NV06 whole entry, looked up): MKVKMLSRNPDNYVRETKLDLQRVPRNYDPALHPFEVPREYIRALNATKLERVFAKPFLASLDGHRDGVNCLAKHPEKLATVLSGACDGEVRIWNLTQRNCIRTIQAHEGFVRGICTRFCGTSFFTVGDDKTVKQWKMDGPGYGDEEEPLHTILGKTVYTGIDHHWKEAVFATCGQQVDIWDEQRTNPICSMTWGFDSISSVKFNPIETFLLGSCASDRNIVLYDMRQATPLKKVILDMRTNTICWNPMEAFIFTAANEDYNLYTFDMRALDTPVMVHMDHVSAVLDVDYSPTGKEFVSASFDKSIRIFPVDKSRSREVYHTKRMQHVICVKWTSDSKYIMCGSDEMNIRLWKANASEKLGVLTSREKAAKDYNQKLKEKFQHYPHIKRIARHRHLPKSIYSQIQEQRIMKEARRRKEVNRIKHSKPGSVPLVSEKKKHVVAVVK
UniProt P24534, sequence (P24534 whole entry, looked up): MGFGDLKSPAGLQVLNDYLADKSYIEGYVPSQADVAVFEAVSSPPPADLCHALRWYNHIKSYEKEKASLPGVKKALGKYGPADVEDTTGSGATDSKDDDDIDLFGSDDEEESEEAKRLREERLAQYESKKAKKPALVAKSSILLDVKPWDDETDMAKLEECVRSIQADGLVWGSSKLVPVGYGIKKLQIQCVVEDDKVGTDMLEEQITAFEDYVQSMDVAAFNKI
UniProt Q9C073, sequence (Q9C073 whole entry, looked up): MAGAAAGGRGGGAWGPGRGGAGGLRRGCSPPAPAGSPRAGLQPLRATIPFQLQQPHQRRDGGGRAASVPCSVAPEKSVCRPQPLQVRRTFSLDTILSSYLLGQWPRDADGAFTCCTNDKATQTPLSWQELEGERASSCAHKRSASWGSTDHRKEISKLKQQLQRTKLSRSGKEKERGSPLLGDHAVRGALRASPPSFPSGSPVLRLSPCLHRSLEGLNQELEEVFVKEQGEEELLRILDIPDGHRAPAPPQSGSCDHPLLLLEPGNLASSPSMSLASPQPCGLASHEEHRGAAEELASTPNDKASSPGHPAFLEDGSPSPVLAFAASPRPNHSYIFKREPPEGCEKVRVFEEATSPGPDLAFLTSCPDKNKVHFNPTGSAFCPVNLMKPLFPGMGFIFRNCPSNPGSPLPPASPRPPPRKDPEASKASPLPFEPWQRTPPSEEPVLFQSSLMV
UniProt Q03468, sequence (Q03468 whole entry, looked up): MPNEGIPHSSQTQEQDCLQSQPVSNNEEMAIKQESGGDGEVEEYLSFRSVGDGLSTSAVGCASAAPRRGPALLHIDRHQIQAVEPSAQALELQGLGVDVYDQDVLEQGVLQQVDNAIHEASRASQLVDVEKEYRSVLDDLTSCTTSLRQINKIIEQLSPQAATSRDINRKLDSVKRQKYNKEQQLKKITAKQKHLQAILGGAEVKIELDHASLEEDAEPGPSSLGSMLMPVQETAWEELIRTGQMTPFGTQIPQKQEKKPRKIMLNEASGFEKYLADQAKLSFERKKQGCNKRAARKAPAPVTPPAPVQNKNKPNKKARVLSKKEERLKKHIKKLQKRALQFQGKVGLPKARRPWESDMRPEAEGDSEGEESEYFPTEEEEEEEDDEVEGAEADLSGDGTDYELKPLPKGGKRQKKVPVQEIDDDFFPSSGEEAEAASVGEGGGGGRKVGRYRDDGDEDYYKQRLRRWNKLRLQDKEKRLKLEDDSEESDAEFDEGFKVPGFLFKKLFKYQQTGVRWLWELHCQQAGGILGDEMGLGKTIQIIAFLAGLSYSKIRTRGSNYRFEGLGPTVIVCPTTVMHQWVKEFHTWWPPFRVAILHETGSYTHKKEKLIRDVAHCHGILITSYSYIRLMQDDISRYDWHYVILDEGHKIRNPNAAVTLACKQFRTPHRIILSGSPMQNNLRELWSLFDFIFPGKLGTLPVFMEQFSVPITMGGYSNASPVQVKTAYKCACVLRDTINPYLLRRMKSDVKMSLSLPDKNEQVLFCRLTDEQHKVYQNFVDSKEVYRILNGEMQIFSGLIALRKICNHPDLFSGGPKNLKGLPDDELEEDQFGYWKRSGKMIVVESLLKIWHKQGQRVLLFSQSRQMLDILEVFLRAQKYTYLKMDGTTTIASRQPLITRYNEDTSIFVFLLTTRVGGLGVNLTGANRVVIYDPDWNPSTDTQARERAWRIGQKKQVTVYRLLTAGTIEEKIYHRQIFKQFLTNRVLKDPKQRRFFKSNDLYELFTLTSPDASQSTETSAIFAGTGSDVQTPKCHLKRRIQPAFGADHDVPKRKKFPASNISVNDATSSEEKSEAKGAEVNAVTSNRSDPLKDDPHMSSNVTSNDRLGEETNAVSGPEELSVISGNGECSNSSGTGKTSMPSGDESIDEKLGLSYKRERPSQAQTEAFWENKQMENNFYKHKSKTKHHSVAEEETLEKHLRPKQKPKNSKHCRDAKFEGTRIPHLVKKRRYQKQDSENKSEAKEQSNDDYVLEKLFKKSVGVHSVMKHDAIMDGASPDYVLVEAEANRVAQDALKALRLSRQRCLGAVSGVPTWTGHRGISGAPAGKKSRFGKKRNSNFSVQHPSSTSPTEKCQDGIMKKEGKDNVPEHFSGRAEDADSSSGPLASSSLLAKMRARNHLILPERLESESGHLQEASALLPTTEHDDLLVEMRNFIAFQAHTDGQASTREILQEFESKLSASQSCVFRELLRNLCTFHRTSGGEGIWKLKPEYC
UniProt P09668, sequence (P09668 whole entry, looked up): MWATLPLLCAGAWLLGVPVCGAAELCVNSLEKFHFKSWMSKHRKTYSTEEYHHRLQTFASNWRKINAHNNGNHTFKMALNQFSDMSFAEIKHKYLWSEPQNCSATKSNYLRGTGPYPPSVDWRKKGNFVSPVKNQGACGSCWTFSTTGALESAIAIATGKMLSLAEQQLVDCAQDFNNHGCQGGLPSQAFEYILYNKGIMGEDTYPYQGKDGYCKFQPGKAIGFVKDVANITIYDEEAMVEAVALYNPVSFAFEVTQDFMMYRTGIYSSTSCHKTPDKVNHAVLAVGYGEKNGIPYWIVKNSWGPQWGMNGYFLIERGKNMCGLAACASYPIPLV
UniProt Q96LJ7, sequence (Q96LJ7 whole entry, looked up): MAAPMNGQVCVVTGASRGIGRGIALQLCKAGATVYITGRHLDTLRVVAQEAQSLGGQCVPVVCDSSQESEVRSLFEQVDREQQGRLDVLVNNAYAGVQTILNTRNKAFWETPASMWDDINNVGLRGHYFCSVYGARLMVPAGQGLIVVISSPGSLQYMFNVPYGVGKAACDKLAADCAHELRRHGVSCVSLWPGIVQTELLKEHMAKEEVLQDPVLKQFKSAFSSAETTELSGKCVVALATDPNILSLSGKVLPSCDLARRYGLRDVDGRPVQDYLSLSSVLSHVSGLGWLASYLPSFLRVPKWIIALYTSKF

| Target | log2 fold change [1] | log2 fold change [2] | log2 fold change [3] | log2 fold change [4] | log2 fold change [5] | log2 fold change [6] | log2 fold change [7] | log2 fold change [8] | log2 fold change [9] | log2 fold change [10] |
| --- | --- | --- | --- | --- | --- | --- | --- | --- | --- | --- |
| DNTTIP2 (UniProt Q5QJE6) | 0.012 | -0.028 | -0.051 | 0.268 | -0.26 | 0.107 | -0.037 | 0.052 | 0.129 | -0.093 |
| DHRS1 (UniProt Q96LJ7) | 0.009 | 0.248 | 0.089 | -0.028 | 0.438 | 0.297 | 0.009 | 0.571 | 0.557 | 0.247 |
| FAAP100 (UniProt Q0VG06) | -0.043 | -0.027 | 0.142 | -0.051 | 0.041 | -0.096 | -0.023 | -0.077 | 0.033 | -0.006 |
| CUEDC2 (UniProt Q9H467) | 0.028 | -0.029 | 0.026 | -0.113 | 0.048 | -0.017 | 0.109 | 0.012 | -0.087 | 0.024 |
| EEF1B2 (UniProt P24534) | 0.003 | -0.018 | -0.073 | 0.092 | 0.04 | -0.043 | 0.052 | 0.013 | -0.065 | -0.024 |
| FAM117A (UniProt Q9C073) | -0.039 | -0.166 | -0.013 | -0.132 | -0.119 | -0.053 | -0.12 | 0.067 | 0.017 | 0.024 |
| DCAF13 (UniProt Q9NV06) | -0.086 | 0.067 | -0.538 (active) | 0.273 | -0.105 | 0.221 | 0.007 | -0.033 | 0.173 | -0.1 |
| DHCR24 (UniProt Q15392) | 0.229 | 0.428 | 0.076 | 0.056 | 0.027 | -0.025 | 0.276 | -0.063 | 0.982 (active) | -0.053 |
| DIAPH1 (UniProt O60610) | 0.047 | -0.152 | -0.054 | 0.168 | -0.058 | -0.063 | 0.153 | 0.125 | 0.135 | -0.089 |
| ERCC6 (UniProt Q03468) | -0.12 | 0.061 | 0.011 | -0.127 | 0.044 | 0.017 | -0.051 | -0.103 | 0.053 | 0.152 |
| EFL1 (UniProt Q7Z2Z2) | 0.02 | -0.055 | 0.074 | 0.016 | 0.002 | -0.056 | -0.009 | 0.029 | -0.013 | -0.018 |
| DHPS (UniProt M0R1T2) | -0.152 |  |  |  |  |  |  |  |  |  |
| EHD2 (UniProt Q9NZN4) | 0 | -0.068 | 0.077 | -0.008 | 0.048 | -0.028 | -0.003 | 0.002 | 0 | -0.007 |
| EIF4A1 (UniProt P60842) | -0.055 | -0.058 | 0.03 | -0.015 | 0.007 | -0.206 | -0.008 | 0.047 | 0.025 | -0.11 |
| CTSL (UniProt P07711) | 0.025 | -0.489 (active) | -0.02 | 0.021 | -0.07 | 0.006 | -0.081 | -0.013 | 0.018 | -0.199 |
| DPYSL2 (UniProt Q16555) | 0.034 | 0.025 | -0.09 | 0.023 | 0.33 | -0.015 | -0.012 | 0.082 | 0.069 |  |

| Target | log2 fold change [1] | log2 fold change [2] | log2 fold change [3] | log2 fold change [4] | log2 fold change [5] | log2 fold change [6] | log2 fold change [7] | log2 fold change [8] | log2 fold change [9] | log2 fold change [10] |
| --- | --- | --- | --- | --- | --- | --- | --- | --- | --- | --- |
| DLD (UniProt P09622) | -0.068 | -0.023 | 0.019 | -0.042 | 0.016 | -0.02 | -0.009 | 0.014 | -0.016 | -0.083 |
| DNAJC19 (UniProt Q96DA6) | 0.008 | -0.073 | 0.055 | -0.089 | 0.004 | 0.011 | 0.007 | -0.017 | -0.011 | -0.069 |
| ELOC (UniProt Q15369) | 0.038 | 0.074 | 0.279 (active) | -0.07 | 0.137 | -0.001 | 0.06 | -0.015 | 0.012 | 0.134 |
| DNAH10 (UniProt Q8IVF4) | 0.124 | 0.135 | -0.003 | -0.055 | 0.077 | -0.136 | -0.146 | -0.082 | -0.003 |  |
| FAM83D (UniProt Q9H4H8) | -0.018 | -0.061 | 0.021 | 0.014 | 0.001 | -0.308 (active) | 0.025 | 0.08 | -0.009 | 0.064 |
| EHBP1L1 (UniProt Q8N3D4) | 0.034 | -0.01 | -0.005 | 0.012 | 0.139 | -0.206 | 0.067 | 0.115 | -0.018 | -0.047 |
| DCAF16 (UniProt Q9NXF7) | 0.058 | 0.001 | 0.176 | -0.103 | 0.054 | 0.069 | 0.079 | 0.17 | -0.005 | 0.036 |
| DNAJB12 (UniProt Q9NXW2) | 0.02 | -0.029 | 0.038 | 0.035 | -0.009 | -0.073 | -0.001 | 0.097 | -0.034 | -0.227 (active) |
| EXOC8 (UniProt Q8IYI6) | -0.062 | -0.32 (active) | 0.109 | 0.053 | 0.004 | -0.203 | 0.048 | 0.063 | 0.007 | -0.364 (active) |
| EED, A0A5F9ZI63 | -0.074 | 0.045 | -0.047 | 0.007 | 0.014 | 0.07 | -0.016 | -0.013 | 0.028 | 0.019 |
| EOGT (UniProt Q5NDL2) | 0.052 | 0 | -0.054 | 0.069 | 0.045 | -0.003 | -0.05 | -0.137 | 0.068 | -0.006 |
| CTSH (UniProt P09668) | 0.032 | -0.249 (active) | 0.074 | -0.02 | -0.034 | 0.031 | -0.068 | -0.068 | 0.023 | -0.221 |
| DNAAF2 (UniProt Q9NVR5) | 0.018 | -0.015 | -0.067 | 0.003 | 0.019 | -0.182 | 0.02 | -0.034 | 0.042 | 0.032 |
| ECH1 (UniProt Q13011) | 0.025 | -0.086 | 0.068 | -0.011 | 0.04 | -0.195 | 0.434 (active) | -0.008 | -0.023 | -0.208 |
| CTSA (UniProt P10619) | 0.032 | -0.563 (active) | 0.002 | -0.036 | -0.039 | 0.043 | 0.011 | 0.003 | 0.009 | -0.237 (active) |

Reference: the supplement of paper PMC10849652
